# Laboratory results taken from ChEMBL document CHEMBL3988442, “University of Dundee, Small-Polar-MMV Screening Library” (2021).
# Hit rate of the full screen: of about 48,000 compounds, about 13,000 (27%) showed an effect of 50% or more. Some of the results follow.
# Tested on: Wolbachia pipientis
# Experiment: Anti-Wolbachia Cell-Based Screen
# Format: functional
# Design: scale not given: in the data most compounds retested in dose-response had high values
# Settings: 5 µM
row,Structure (SMILES),Percent Effect [%]
1,COc1cccc(C)c1C(=O)N1CCc2ncnc(NCCO)c2CC1,-30.82
2,COCc1nc2ncc3c(=O)n(-c4ccccc4OC)ccc3n2n1,126.9
3,CN(C)CCn1ccnc1C1CCN(C(=O)CCc2cccnc2)CC1,-5.205
4,CN(C)C(=O)[C@@H]1CC[C@@H]2[C@@H](CCN2Cc2nccs2)O1.O=C(O)C(F)(F)F,98.79
5,CNC(=O)[C@H]1C[C@@H]2CN(Cc3ccccc3)C[C@H]1O2.O=C(O)C(F)(F)F,106.1
6,COc1cc2c(cc1OC)S(=O)(=O)N(Cc1ccccc1)C2=O,-12.48
7,CC(C)Cc1cc(NC(=O)c2ccccc2)n(C)n1,80.95
8,CCC1CCCCN1C(=O)c1ccnc(N(C)C)c1 (stereo not given),113.6
9,Cc1nc(CCNC(=O)C2CC(=O)N(C(C)(C)C)C2)sc1Cl (stereo not given),-46.08
10,CC(O)CN1CCN(Cc2coc(-c3ccccc3)n2)CC1 (stereo not given),-18.93
11,COCCN1CCC(CN(C)c2nc3c(s2)c(C)nn3C)CC1,20.85
12,COCCOc1ccc(S(=O)(=O)Nc2cccnc2O)cc1C,-11.72
13,COc1cccc(NC(=O)N(CCC(F)(F)F)C[C@H](O)CO)c1,-14.76
14,CC(CN1CCN(C)CC1)NC(=O)c1cc(Cl)c2c(c1)OCO2 (stereo not given),-52.56
15,Cn1cccc1C(=O)NS(=O)(=O)c1cnn(-c2ccccc2F)c1,-15.01
16,Cc1ccnc(C(NC(=O)c2ncoc2C)C2CC2)n1 (stereo not given),-4.451
17,N#Cc1ccccc1OCCN1CCN(C(=O)C2CCCC2)CC1,-2.024
18,CCOc1ccccc1C(CC(=O)Nc1ccccc1)NC(C)=O (stereo not given),-7
19,NC(CC1CCCC1)c1ccc(Oc2ccccc2)cc1 (stereo not given),-4.539
20,Cc1cccc(S(=O)(=O)N2C[C@H]3C[C@H](C(=O)NC4CCC4)[C@@H](C2)O3)c1,-10.53
21,CC1(C)CC(N(Cc2ccccc2)Cc2cccnc2)CC(C)(C)N1.O=C(O)CC(O)(CC(=O)O)C(=O)O,31.11
22,Cc1ccc(N2CCCC(c3[nH]ncc3-c3ccccc3)C2)nn1 (stereo not given),25.67
23,CC(C)(CO)NC(=O)C1CCC(=O)N(Cc2ccc(Cl)cc2)C1 (stereo not given),-2.281
24,CC(C)c1noc(C(C)N2CCN(Cc3cccc(C#N)c3)CC2)n1 (stereo not given),10.45
25,O=C(NCc1nncn1C1CC1)c1ccc(F)c(COCC2CC2)c1,-29.13
26,CC1(C)CC(CN2CCC3(CCC(=O)N(C4CCC4)C3)CC2)CCO1 (stereo not given),-1.352
27,Cc1cc(C)n(CC(C)NC(=O)C2(c3ccc(F)cc3)CC2)n1 (stereo not given),-1.516

row,Structure (SMILES),Percent Effect [%]
1,CCc1cnc(NCC(C)Oc2cccnc2)nc1 (stereo not given),7.623
2,CN(C(=O)c1cccc(C(=O)NCC(F)(F)F)c1)c1ccccc1,-5.375
3,Cc1nc(CO[C@H]2CN(C(=O)c3cccnc3)[C@@H]3COC[C@H]23)cs1,-38.06
4,Cc1ccc(C(=O)NCC2(O)CCOCC2)cc1F,-12.72
5,Cc1cc(N2CCC3(CCC(=O)N(CC4CC4)C3)CC2)ncn1,3.21
6,CCCN(CC1COc2ccccc2O1)C(=O)CCn1cncn1 (stereo not given),-2.229
7,CN1CCC2(Cc3ccccc3CN(C(=O)c3ccc(Cl)cc3)C2)C1 (stereo not given),111.1
8,Cc1nc(C(C)C)cc(N2CCC3(CCC(=O)N(CC4CC4)C3)CC2)n1,0.1735
9,CCn1c(CN2CCCC2)nnc1C1CCN(Cc2ccccn2)CC1,-10.72
10,CCN1C(=O)CC[C@]12CC[C@@H](NC(=O)c1cc(C)on1)CC2,-41.62
11,c1ccc(CN2CCN(Cc3cscn3)CC2)cc1,8.549
12,c1cnnc(N2CCCC2CNCCc2cccs2)c1 (stereo not given),5.045
13,CC(=O)N1CCN(CC(N)=O)CC(COc2ccccc2)C1 (stereo not given),106.5
14,Cc1cc(C(=O)N2CCCC(C)C2)ccc1NCc1nc(C2CC2)no1 (stereo not given),111.9
15,CCOc1cccc(C(C)NC(=O)N2CCC(C(N)=O)CC2)c1 (stereo not given),-12.9
16,Cn1cncc1CN1CCC2(CC1)CCN2c1ncccn1,0.5048
17,Cc1cnc(C)c(-c2cc(O)c3c(c2)CN(c2ncccn2)CCO3)n1,-18.62
18,CN(C)C(=O)CCc1cncc(C2CCCN2Cc2ccccn2)n1 (stereo not given),97.92
19,CN1CC2(CCN(C(=O)Cc3ccc(O)c(F)c3)CC2)CC1=O,-5.557
20,CC(C)OCCCNC(=O)Nc1cccc2ncccc12,-8.776
21,COc1cccc(CN2CCN(c3ccc4nncn4n3)C(C)C2)c1 (stereo not given),-8.631
22,CC(=O)N1CCC2(CC1)CC(Oc1ccccc1)CO2 (stereo not given),-5.824
23,Cc1csc(N2CCN(Cc3ccccn3)CC2)n1,105.9
24,COc1cc(CNc2ccc(Cl)cc2)ccc1OCC(=O)O,106
25,CCC(Nc1nnnn1-c1ccccc1)C(=O)Nc1ccccc1C (stereo not given),-5.481
26,Cc1ccc(CNC(=O)CNCC2CCN(CCO)CC2)s1,0.4784
27,CCOc1ccc(C(=O)CCC(=O)NCc2csc(N)n2)cc1C,5.175

row,Structure (SMILES),Percent Effect [%]
1,Cc1ccnc(C2CN(Cc3ccc(-c4ccccc4C(=O)O)o3)C2)n1,103.2
2,CN(CCC1CCOCC1)C(=O)C1CCC(=O)N(Cc2ccccn2)C1 (stereo not given),12.01
3,O=C(NCC1=CCCCC1)C(c1cccnc1)N1CCOCC1 (stereo not given),-8.257
4,CC(=O)N1N=C(c2ccccc2)OC1C(=O)N(C)CCc1ccccc1 (stereo not given),94.62
5,COc1cc(OC)cc(N2CCC(NCc3cccs3)C2=O)c1 (stereo not given),-13.31
6,Cc1noc(C)c1CC(=O)NCC(C)N1CCOCC1 (stereo not given),8.973
7,CN(C)S(=O)(=O)N1C[C@@H]2COC[C@]2(COc2ccccn2)C1.O=C(O)C(F)(F)F,82.39
8,O=C(CN1CC(n2cccn2)C1)NCCC1=CCCCC1,104.9
9,O=C(C1CCC1)N1CCC(C(=O)N2CCC(c3ccc(F)cc3)C2)CC1 (stereo not given),15.47
10,CC(C)CCN1CCN(Cc2nc(C3CC3)no2)CC1,-1.38
11,CN(CCN(C)S(=O)(=O)CC1CCOCC1)c1ccccc1,-10.63
12,CCN(c1ccc(C(=O)N2CCCCCC2)cc1)S(=O)(=O)CC,148.2
13,CCOc1c(Br)cc(C2C3=C(COC3=O)Nc3[nH]nc(C)c32)cc1OC (stereo not given),-13.27
14,CCc1cc(NC(=O)c2cccc(OCC(F)(F)F)n2)[nH]n1,-13.74
15,O=C(O)C(F)(F)F.O=C(O)[C@]12CCCN(Cc3ccccc3)C[C@H]1CN(c1ncccn1)C2,-10.65
16,CCNc1ncc(CN(CCN(C)C)Cc2ccc(C)s2)cn1,9.658
17,Cc1ncc2c(n1)CN(CCOCC(F)(F)F)CC2,-8.792
18,COc1cc(CCC(=O)N2CCC(c3cc4nccnc4[nH]3)CC2)on1,109.8
19,CCOC(=O)NCCNC(=O)c1cc(Br)cn1C(C)C,-7.035
20,O=C(CN1CCCC1c1nc(-c2ccccn2)no1)N1CCNCC1 (stereo not given),2.337
21,CC(C)(C)C(=O)N1CCCC1c1nccnc1Cl (stereo not given),155.8
22,O=C1CCOC[C@]2(CN(Cc3ccccc3)C[C@H]2c2ccccc2)N1,85.32
23,O=C(O)C(F)(F)F.O=C(O)C(F)(F)F.O=C(O)C(F)(F)F.O=C(O)c1c(-c2cncnc2)ncc2c1CCN(Cc1cccnc1)C2,96.39
24,COc1ccccc1CC(=O)N1CC[C@H](O)[C@]2(CCCO2)C1,123.7
25,Cc1c(C(=O)N2CCCN(S(C)(=O)=O)CC2)cnn1C,116.6
26,CC(C)[C@@H]1CN(Cc2ccccc2C#N)C[C@H]1N(C)C,11.57
27,O=C(O)C(F)(F)F.O=C(c1ccccn1)N1CC[C@H]2[C@H]1CCN2S(=O)(=O)C1CC1,-10.64

row,Structure (SMILES),Percent Effect [%]
1,O=C(CC1CC1)N1CC[C@@H]2[C@H](CC1)N(Cc1cccnc1)CCS2(=O)=O.O=C(O)C(F)(F)F.O=C(O)C(F)(F)F,93.65
2,Cc1nc(CN2C(=O)CC[C@@H]3[C@H]2CCN3C(=O)c2ccccn2)cs1.O=C(O)C(F)(F)F,-0.4991
3,c1ccc(-c2nc(CNCCn3cccn3)cs2)cc1,17.11
4,C=C(C)COc1cccc(C(=O)N(CC)Cc2nc(COC)no2)c1,-39.48
5,O=C(C1CCC1)N1CCN(c2snc3ccccc23)CC1,4.764
6,CCN(CC1CCOC1)C(=O)c1ccccc1NS(=O)(=O)CC (stereo not given),0.4037
7,CCC(CC)(CC)NC(=O)Nc1nnc(-c2ccccn2)s1,-4.465
8,CN(C)CC1(O)CCCN(c2noc(-c3ccccc3)n2)CC1 (stereo not given),-6.371
9,Fc1cnc(N2C[C@H]3CCC[C@@]3(COc3ccccn3)C2)nc1.O=C(O)C(F)(F)F.O=C(O)C(F)(F)F,-0.7444
10,CNC(=O)c1cccc(CN2CCN(c3ccncc3)CC2)c1,83.93
11,COc1ccc(CCNC(=O)N2CCCC(c3nncn3C)C2)cc1 (stereo not given),95.68
12,Cn1cc(C(=O)N(Cc2ccco2)Cc2cccs2)ccc1=O,-5.076
13,Cc1cc(NC(=O)CN2CCn3c(nnc3C3CC3)C2)n(C)n1,-5.451
14,c1ccc(CN2CCCC2Cn2cncn2)nc1 (stereo not given),-0.04189
15,COCc1noc(-c2ccc(N3CCC[C@H]3CO)nc2)n1,11.1
16,Cn1ncc2c1C(COCC1CC1)CN(Cc1ccsc1)C2 (stereo not given),99.94
17,O=C(CCC1CCCCC1)NS(=O)(=O)CC1CC1,-8.916
18,Cc1occc1C(=O)N1CCc2ncnc(C3CCOC3)c2CC1 (stereo not given),-5.799
19,c1ccc(Cn2cccn2)c(CN2CCC3(CCCNC3)C2)c1 (stereo not given),-20.95
20,Cc1ccc([C@@H]2CN(C(=O)c3cc(C)n[nH]3)C[C@H]2NC(=O)C2CC2)cc1,4.814
21,O=C(c1ccc(Cl)o1)N1CCCN(Cc2cscn2)CC1,4.253
22,COc1ccc(CN2CC[C@H](NC(C)=O)[C@@H](O)CC2)c(OC)c1,-2.423
23,CC(=O)NCC1CCN(C(=O)c2csc(-c3ccc(C)cc3C)n2)CC1,-1.979
24,O=C(NCCCn1ccnc1)c1cccnc1OCC(F)(F)F,88.67
